Test results: PubChem BioAssay (NCATS)
Where “and” joins values, the source holds several entries; their conditions need not be identical. Equal entries are not always repeated. Inconclusive results are not listed. A call without a number means that no potency is given here. Some structures have more than one record in an assay (separate samples or runs), and their calls can disagree. Calls of active or inactive are those of the source. Calls follow the shape of the dose curve; as a rule, active = well fitted curve in the direction sought with a large enough effect; inconclusive = small, poorly fitted or top-dose-only effect, or another doubt; inactive = no such curve, though single readings can be large; an effect the other way counts as inactive or inconclusive.

Columns and labels:
[1] = test system: CRL-7250; test: Cytotoxic Profiling of Annotated Libraries Using Quantitative High-Throughput Screening (AID 1296008); conditions: Five cell lines viability, CellTiter-Glo ATP luminescence, 48-72 h; max response: stronger effect = lower value; also: nearly all actives have a fitted effect of over 60% in size; also: potency is read from the fitted curve at half-maximal effect
In short: (§1)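 Compounds were pin-transferred onto cells and incubated 48 or 72 hr at 37 degree Celsius, 95% humidity. CellTiter-Glo was added, plates sat 10 min at room temperature, then ATP-coupled luminescence was imaged as the viability read-out.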

[2] = test system: HEK293; test: as above; conditions: Five cell lines viability, CellTiter-Glo ATP luminescence, 48-72 h; max response: stronger effect = lower value
In short: as §1

[3] = test system: HaCat; test: as above; conditions: Five cell lines viability, CellTiter-Glo ATP luminescence, 48-72 h; max response: stronger effect = lower value
In short: as §1

[4] = test system: KB-3-1; test: as above; conditions: Five cell lines viability, CellTiter-Glo ATP luminescence, 48-72 h; max response: stronger effect = lower value
In short: as §1

[5] = test system: NIH3T3; test: as above; conditions: Five cell lines viability, CellTiter-Glo ATP luminescence, 48-72 h; max response: stronger effect = lower value
In short: as §1

[6] = test system: HACAT; test: qHTS assay to identify novel small-molecules to repurpose for Merkel cell carcinoma treatment (AID 1296009); conditions: MCC and control cell lines, CellTiter-Glo viability, 72 h; at 44.8 µM (top of the series) unless noted; also: nearly all actives have a fitted effect of over 60% in size; also: potency is read from the fitted curve at half-maximal effect
In short: (§2)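 qHTS format: cells treated with library compounds in DMSO across 8 (NPC) or 11 (MIPE) concentrations. Readout after 72 hr at 37 degree celsius was CellTiter-Glo luminescence.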

[7] = test system: HEK293T; test: as above; conditions: MCC and control cell lines, CellTiter-Glo viability, 72 h; at 44.8 µM (top of the series)
In short: as §2

[8] = test system: MCC-13; test: as above; conditions: MCC and control cell lines, CellTiter-Glo viability, 72 h; series mostly up to 46 µM
In short: as §2

[9] = test system: MCC-26; test: as above; conditions: MCC and control cell lines, CellTiter-Glo viability, 72 h; series mostly up to 46 µM
In short: as §2

[10] = test system: MKL-1; test: as above; conditions: MCC and control cell lines, CellTiter-Glo viability, 72 h; series mostly up to 46 µM
In short: as §2

[11] = test system: MKL-2; test: as above; conditions: MCC and control cell lines, CellTiter-Glo viability, 72 h; series mostly up to 46 µM
In short: as §2

[12] = test system: NIH3T3; test: as above; conditions: MCC and control cell lines, CellTiter-Glo viability, 72 h; at 44.8 µM (top of the series) unless noted
In short: as §2

[13] = test system: UISO; test: as above; conditions: MCC and control cell lines, CellTiter-Glo viability, 72 h; series mostly up to 46 µM
In short: as §2

[14] = test system: WaGa; test: as above; conditions: MCC and control cell lines, CellTiter-Glo viability, 72 h; series mostly up to 46 µM
In short: as §2

[15] = test system: C33A; test: Primary qHTS to identify gynecologic anti-cancer compounds using libraries of approved drugs and bioactive compounds (AID 1345084); conditions: Gynecologic cancer cell panel viability, ATPlite luminescence, 48 h; series mostly up to 57.5 µM; also: nearly all actives have a fitted effect of over 55% in size
In short: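 Five-point cytotoxicity, 48 h drug exposure at 37 C, 5% CO2, on cells seeded 16 h beforehand. ATP content read by ATPlite luminescence.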

[16] = test system: SC27B; test: qHTS profiling for inhibitors of Plasmodium falciparum proliferation (AID 504749); also: nearly all actives have a fitted effect of over 60% in size; also: potency is read from the fitted curve at half-maximal effect; conditions: P. falciparum in erythrocytes, SYBR Green DNA, 72 h; series mostly up to 28.7 µM
In short: (§3)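 Parasite proliferation within erythrocytes, 72 h exposure. Endpoint: SYBR Green I fluorescence after overnight lysis at room temperature. Controls: 0.29 uM artemisinin, DMSO.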

[17] = test system: TAB109; test: as above; conditions: P. falciparum in erythrocytes, SYBR Green DNA, 72 h; series mostly up to 28.7 µM
In short: as §3

[18] = test system: TAB113; test: as above; conditions: P. falciparum in erythrocytes, SYBR Green DNA, 72 h; series mostly up to 28.7 µM
In short: as §3

[19] = test system: TAB165; test: as above; conditions: P. falciparum in erythrocytes, SYBR Green DNA, 72 h; series mostly up to 28.7 µM
In short: as §3

[20] = test system: W2; test: as above; conditions: P. falciparum in erythrocytes, SYBR Green DNA, 72 h; series mostly up to 28.7 µM
In short: as §3

OC(CCN1CCCCC1)(c1ccccc1)C1CC2C=CC1C2 (centres undefined)
outcome [1]: inactive
outcome [2]: inactive
max response [3]: -0.0685% (inactive)
outcome [3]: inactive
max response [4]: -2.63% (inactive) and -12.8% (inactive)
outcome [4]: inactive
outcome [5]: inactive
outcome [6]: inactive
outcome [7]: inactive
Potency [8]: inactive
Potency [9]: inactive
Potency [10]: inactive
Potency [11]: inactive
outcome [12]: inactive
Potency [13]: inactive
Potency [14]: inactive
Potency [15]: inactive

CC(c1cc2ccccc2s1)N(O)C(N)=O (centres undefined)
Potency [16]: inactive
Potency [17]: inactive
Potency [18]: inactive
Potency [19]: inactive
Potency [20]: inactive
max response [1]: -2.06% (inactive)
outcome [1]: inactive
outcome [2]: inactive
max response [3]: -0.226% (inactive) and -8.25% (inactive)
max response [4]: 0.162% (inactive) and -9.2% (inactive)
max response [5]: 3.52% (inactive)
outcome [5]: inactive
outcome [7]: inactive
Potency [8]: inactive
Potency [9]: inactive
Potency [10]: inactive
Potency [11]: inactive
outcome [12]: inactive
Potency [13]: inactive
Potency [14]: inactive
Potency [15]: inactive

Cc1c(C)c2c(c(C)c1O)CCC(C)(COc1ccc(CC3SC(=O)NC3=O)cc1)O2 (centres undefined)
Potency [16]: 10 µM (active)
Potency [17]: inactive
Potency [18]: 11.2 µM (active)
Potency [20]: 6.75 µM (active)
outcome [1]: inactive
max response [2]: -17% (inactive)
outcome [2]: inactive
outcome [3]: inactive
max response [4]: -2.71% (inactive) and -9.42% (inactive)
max response [5]: -1.07% (inactive)
outcome [5]: inactive
outcome [6]: inactive
outcome [7]: inactive
Potency [8]: inactive
Potency [9]: inactive
Potency [10]: inactive
Potency [11]: inactive
outcome [12]: inactive
Potency [14]: 16.8 µM (active) and inactive
Potency [15]: inactive

COc1ccc([C@@H]2CC(=O)c3c(O)cc(O[C@@H]4O[C@H](CO[C@@H]5O[C@@H](C)[C@H](O)[C@@H](O)[C@@H]5O)[C@@H](O)[C@H](O)[C@@H]4O)cc3O2)cc1O
max response [1]: -5.3% (inactive)
outcome [1]: inactive
outcome [2]: inactive
max response [3]: -2.14% (inactive) and 4.84% (inactive)
max response [4]: 2.27% (inactive)
outcome [4]: inactive
max response [5]: 2.09% (inactive)
outcome [5]: inactive
outcome [7]: inactive
Potency [8]: inactive
Potency [9]: inactive
Potency [10]: inactive
Potency [11]: inactive
outcome [12]: inactive
Potency [13]: inactive
Potency [14]: inactive

Cc1[nH]c(=O)c(C#N)cc1-c1ccncc1
Potency [16]: inactive
Potency [17]: inactive
Potency [18]: inactive
Potency [19]: inactive
Potency [20]: inactive
max response [1]: 1.86% (inactive) and -12.7% (inactive)
outcome [1]: inactive
max response [2]: -9.35% (inactive)
outcome [2]: inactive
max response [3]: 4.3% (inactive) and 4.05% (inactive) and -9.78% (inactive)
max response [4]: 6.66% (inactive) and -5.96% (inactive) and -18.3% (inactive)
max response [5]: 0.936% (inactive)
outcome [5]: inactive
outcome [7]: inactive
Potency [8]: inactive
Potency [9]: inactive
Potency [10]: inactive
Potency [11]: inactive
outcome [12]: inactive
Potency [13]: inactive
Potency [14]: inactive
Potency [15]: inactive

COc1ccc(CCN2CCN(CCCc3ccccc3)CC2)cc1OC
outcome [1]: inactive
Potency [2]: 6.51 µM (active)
max response [2]: -22.2% (inactive)
outcome [3]: inactive
max response [4]: 0.435% (inactive) and -5.04% (inactive)
max response [5]: 1.46% (inactive)
outcome [5]: inactive
outcome [6]: inactive
Potency [8]: inactive
Potency [9]: inactive
Potency [10]: inactive
Potency [11]: inactive
outcome [12]: inactive
Potency [13]: inactive
Potency [14]: inactive
Potency [15]: inactive

CCCc1nc2c(C)cc(-c3nc4ccccc4n3C)cc2n1Cc1ccc(-c2ccccc2C(=O)O)cc1
Potency [16]: 1.58 µM (active)
Potency [18]: 2.24 µM (active)
Potency [19]: 1.58 µM (active)
Potency [20]: 1.9 µM (active)
max response [1]: -5.08% (inactive) and 4.25% (inactive)
outcome [2]: inactive
outcome [3]: inactive
max response [4]: 14.7% (inactive) and 4.38% (inactive)
max response [5]: 1.27% (inactive)
outcome [5]: inactive
outcome [6]: inactive
outcome [7]: inactive
Potency [8]: inactive
Potency [9]: inactive
Potency [10]: inactive
Potency [11]: inactive
outcome [12]: inactive
Potency [13]: inactive
Potency [14]: inactive
Potency [15]: inactive

CCOc1cc(C(=O)Nc2ccc(Cl)c(-c3nc4ccccc4[nH]3)c2)cc(OCC)c1OCC
outcome [1]: inactive
Potency [2]: 16.6 µM (active)
max response [3]: 1.32% (inactive) and 3.52% (inactive)
max response [4]: -16% (inactive) and -9.64% (inactive)
max response [5]: -3.49% (inactive)
outcome [5]: inactive
Potency [8]: inactive
Potency [9]: inactive
Potency [10]: inactive
outcome [12]: inactive
Potency [14]: inactive

O=c1[nH]cnc2[nH]ncc12
Potency [16]: inactive
Potency [17]: inactive
Potency [18]: inactive
Potency [19]: inactive
Potency [20]: inactive
max response [1]: 2.71% (inactive) and -1.4% (inactive)
max response [2]: -10.4% (inactive)
max response [3]: 0.897% (inactive)
outcome [3]: inactive
max response [4]: 2.11% (inactive) and 5.17% (inactive)
max response [5]: 4.86% (inactive) and -3.07% (inactive)
outcome [6]: inactive
Potency [8]: inactive
Potency [9]: inactive
Potency [10]: inactive
Potency [11]: inactive
Potency [13]: inactive
Potency [14]: inactive
Potency [15]: inactive

CCCc1nn(C)c2c(=O)[nH]c(-c3cc(S(=O)(=O)N4CCN(C)CC4)ccc3OCC)nc12
Potency [16]: inactive
Potency [17]: inactive
Potency [18]: inactive
Potency [19]: inactive
max response [1]: -31.4% (inactive) and 2.3% (inactive)
Potency [2]: 18.7 µM (active)
max response [3]: -6.49% (inactive) and -10.8% (inactive)
max response [4]: 4.32% (inactive)
outcome [4]: inactive
max response [5]: -19.3% (inactive) and 3.51% (inactive)
Potency [8]: inactive
Potency [9]: inactive
Potency [10]: inactive
Potency [11]: inactive
Potency [13]: inactive
Potency [14]: inactive
Potency [15]: inactive
